“And” between values parts separate entries of the source, which are not always exact repeats. Identical values can stand only once. Inconclusive results are not listed. A call without a number means that no potency is given here. The source made the active and inactive calls. Unless noted, calls come from the whole dose curve.
Experiments:
[1] = biological target: Ubiquitin carboxyl-terminal hydrolase 1 (Homo sapiens) (UniProt O94782); experiment: Inhibitors of USP1/UAF1: Pilot qHTS (AID 504865; active = well fitted inhibition curve with a large enough effect; note: nearly all actives have a fitted effect of over 35% in size; note: potency is the fitted concentration of half-maximal effect); details: purified USP1/UAF1, Ub-rhodamine cleavage fluorescence; series mostly up to 114 µM
How it was run: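 In 50mM HEPES pH 7.8 containing 0.5mM EDTA, 1mM TCEP, 0.1 mg/ml BSA and 0.01% Tween-20, 1nM USP1/UAF1 is exposed to compound for 15 min, then Ub-Rho (150nM final) is added and fluorescence is read over time.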

[2] = biological target: Estrogen receptor (Homo sapiens) (UniProt P03372); experiment: qHTS assay for small molecule antagonists of estrogen receptor alpha signaling (AID 588513; active = well fitted curve in the direction sought with a large enough effect in the signal ratio, with a control signal flat, not every such curve was filed as active; the % refers to the signal ratio); details: ER-alpha-UAS-bla HEK293, beta-lactamase ratio, antagonist mode; series mostly up to 76.9 µM
How it was run: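 Fluorescence from CCF4 substrate after 2 h at room temperature gave reporter activity; cells had been exposed to compound and 0.5nM 17-beta-estradiol for 18 h at 37 C. Hill-equation fitting yielded IC50 and maximal response.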

[3] = biological target: Estrogen receptor (Homo sapiens) (UniProt P03372); experiment: qHTS assay for small molecule agonists of estrogen receptor alpha signaling (AID 588514); details: ER-alpha-UAS-bla HEK293, beta-lactamase ratio, 18 h; series mostly up to 76.8 µM; note: nearly all actives have a fitted effect of over 70% in size
How it was run: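 Efficacy is expressed against 20 nM 17-beta-estradiol (100%) and DMSO basal (0%); EC50 from Hill equation. Assay: beta-lactamase reporter in ER-alpha-UAS-bla HEK 293 cells, 18 h compound incubation, CCF4 detection.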

[4] = biological target: Bile acid receptor (Homo sapiens) (UniProt Q96RI1); experiment: qHTS assay for small molecule antagonists of farnesoid X receptor signaling (AID 588526); details: HEK293T FXR-UAS-bla, beta-lactamase ratio, antagonist mode; series mostly up to 76.7 µM
How it was run: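 Concentration-response titrations were fitted to the Hill equation for half-maximal inhibition and maximal response, with data normalised to 50 uM chenodeoxycholic acid and DMSO control wells. Cells: FXR-UAS-bla HEK293T, dialyzed FBS.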

[5] = biological target: Glucocorticoid receptor (Homo sapiens) (UniProt P04150); experiment: qHTS assay for small molecule antagonists of glucocorticoid receptor signaling (AID 588533; active = well fitted inhibition curve with a large enough effect in the signal ratio, with a control signal flat, not every such curve was filed as active; the % refers to the signal ratio;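 note: cells stimulated with 2 nM dexamethasone as agonist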); details: HeLa MMTV-bla, GRE beta-lactamase ratio, antagonist mode, 18 h; series mostly up to 76.8 µM
How it was run: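 Antagonist-mode qHTS: compound titrations added to GRE-bla HeLa cells, then dexamethasone 2 nM final; 18 h, 37 C. CCF4 FRET fluorescence normalized to dexamethasone and DMSO; IC50 from Hill fit.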

[6] = biological target: Peroxisome proliferator-activated receptor gamma (Homo sapiens) (UniProt P37231); experiment: qHTS assay for small molecule antagonists of peroxisome proliferator-activated receptor gamma signaling (AID 588537; active = well fitted inhibition curve with a large enough effect in the signal ratio, with a control signal flat, not every such curve was filed as active; the % refers to the signal ratio;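 note: reporter cells co-stimulated with 50 nM rosiglitazone agonist during compound treatment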); details: HEK293 PPARg-UAS-bla, beta-lactamase ratio, antagonist mode; series mostly up to 76.8 µM
How it was run: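 Compounds are tested as concentration series for inhibition of rosiglitazone-driven (50 nM) reporter expression in GeneBLAzer PPAR-gamma-UAS-bla HEK293 cells. After 16 h at 37 C, CCF4 substrate is added for 2 h at room temperature and blue/green fluorescence is measured.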

[7] = biological target: Vitamin D3 receptor (Homo sapiens) (UniProt P11473); experiment: qHTS assay for small molecule agonists of vitamin D receptor signaling (AID 588543); details: HEK293T VDR-UAS-bla, beta-lactamase ratio, 16 h; series mostly up to 76.8 µM
How it was run: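 Reporter cells (HEK293T, VDR-UAS-bla) were seeded in medium with 2% charcoal-stripped serum and incubated 5 h, then compounds in concentration series were added for 16 h at 37 °C. Stimulation was scaled between DMSO basal and 50 nM 1α,25-dihydroxyvitamin D3.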

[8] = qHTS assay for small molecule agonists of retinoid X receptor alpha signaling (AID 588544); details: HEK293T RXRa-UAS-bla, beta-lactamase reporter, 18 h; 530 nm emission
[9] = biological target: Retinoic acid receptor RXR-alpha (Homo sapiens) (UniProt P19793); experiment: as above; details: HEK293T RXRa-UAS-bla, beta-lactamase reporter, 18 h; series mostly up to 76.7 µM
[10] = biological target: Thyroid hormone receptor beta (Homo sapiens) (UniProt P10828); experiment: qHTS assay for small molecule agonists of thyroid hormone receptor beta signaling (AID 588545); details: TR-UAS-bla GripTite HEK 293, beta-lactamase ratio, agonist mode, 18 h, percent of T3 response, DMSO as zero; series mostly up to 76.7 µM
How it was run: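 HEK 293 TR-UAS-bla; agonist mode; 18 hrs, 37 C; CCF4, ex 405/em 460 and 530 nm; norm. T3 10 nM = 100%, DMSO = 0%; Hill fit → EC50, efficacy.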

[11] = biological target: Glucocorticoid receptor (Homo sapiens) (UniProt P04150); experiment: qHTS assay for small molecule agonists of glucocorticoid receptor signaling (AID 588532; active = well fitted curve in the direction sought with a large enough effect in the signal ratio, with a control signal flat; the % refers to the signal ratio); details: HeLa MMTV-bla, beta-lactamase ratio, agonist, 18 h; stronger effect = higher value; percent of dexamethasone control, DMSO zero
How it was run: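 Titration series, up to 92 uM, applied to GRE-bla HeLa cells for 18 h at 37 C. Detection by CCF4 FRET substrate after 2 h at RT.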

[12] = qHTS assay for small molecule antagonists of peroxisome proliferator-activated receptor delta signaling (AID 588535; active = well fitted inhibition curve with a large enough effect in the signal ratio, with a control signal flat, not every such curve was filed as active; the % refers to the signal ratio;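 for max response: cells co-treated with a PPAR-delta agonist as stimulator during compound exposure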); details: HEK293T PPARd-UAS-bla, beta-lactamase FRET ratio, 18 h; 460 nm channel
How it was run: (§1)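 Inhibition of PPAR-delta response element-driven beta-lactamase expression is measured in HEK293T cells exposed to a compound titration series for 18 hrs at 37 C. Half-maximal inhibition comes from Hill equation fitting.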

[13] = biological target: Peroxisome proliferator-activated receptor delta (Homo sapiens) (UniProt Q03181); experiment: as above; details: HEK293T PPARd-UAS-bla, beta-lactamase FRET ratio, 18 h; series mostly up to 76.7 µM
How it was run: as §1

[14] = biological target: Vitamin D3 receptor (Homo sapiens) (UniProt P11473); experiment: qHTS assay for small molecule antagonists of vitamin D receptor signaling (AID 588541); details: HEK293T VDR-UAS-bla, beta-lactamase ratio, antagonist mode; series mostly up to 76.7 µM;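 note: receptor activated by calcitriol during compound treatment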
How it was run: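 VDR-UAS-bla HEK293T cells (2000/well, 2% charcoal-stripped FBS) were treated with titrated compounds plus 1-alpha,25-dihydroxyvitamin D3 (50 nM or 3 nM final) for 16 h at 37 C. CCF4 beta-lactamase fluorescence was read; Hill fits gave IC50.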

[15] = biological target: DNA dC->dU-editing enzyme APOBEC-3G (Homo sapiens) (UniProt Q9HC16); experiment: qHTS for inhibitors of Vif-A3G interactions: Validation (AID 588379; active = well fitted inhibition curve with a large enough effect); details: Vif-A3G protein interaction assay; series mostly up to 46.1 µM
How it was run: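 Yellow fluorescence (Ex 488, Em 500-530) of Vif-coexpressing HeLa A3G-eYFP cells, scanned by Acumen cytometer, reports blocked A3G degradation. Cells plated at 700/well overnight at 37 deg C before compound addition, then a further overnight compound incubation at 37 deg C.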

[16] = biological target: Androgen receptor (Homo sapiens) (UniProt P10275); experiment: qHTS assay for small molecule agonists of androgen receptor signaling (AID 588515; active = well fitted curve in the direction sought with a large enough effect in the signal ratio, with a control signal flat; the % refers to the signal ratio); details: AR-UAS-bla HEK293, beta-lactamase ratio, agonist 16 h; stronger effect = higher value
How it was run: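 Stimulation of an AR-responsive β-lactamase reporter in GripTite HEK293 cells was measured after 16 h compound exposure at 37 °C, via CCF4 fluorescence after 2 h RT. EC50 from Hill fits, normalized to R1881 at 30 nM.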

[17] = biological target: Androgen receptor (Homo sapiens) (UniProt P10275); experiment: qHTS assay for small molecule antagonists of androgen receptor signaling (AID 588516; active = well fitted curve in the direction sought with a large enough effect in the signal ratio, with a control signal flat, not every such curve was filed as active; the % refers to the signal ratio); details: AR-UAS-bla HEK293, beta-lactamase ratio, antagonist mode, 16 h; series mostly up to 76.8 µM
How it was run: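 Cells were plated and incubated 5 h, compounds added in titration, then R1881 (10 nM final) as agonist. After 16 h at 37 C, CCF4 substrate was loaded for 2 h at room temperature and fluorescence measured.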

Chain of DNA dC->dU-editing enzyme APOBEC-3G (Homo sapiens) (Q9HC16 whole entry, looked up): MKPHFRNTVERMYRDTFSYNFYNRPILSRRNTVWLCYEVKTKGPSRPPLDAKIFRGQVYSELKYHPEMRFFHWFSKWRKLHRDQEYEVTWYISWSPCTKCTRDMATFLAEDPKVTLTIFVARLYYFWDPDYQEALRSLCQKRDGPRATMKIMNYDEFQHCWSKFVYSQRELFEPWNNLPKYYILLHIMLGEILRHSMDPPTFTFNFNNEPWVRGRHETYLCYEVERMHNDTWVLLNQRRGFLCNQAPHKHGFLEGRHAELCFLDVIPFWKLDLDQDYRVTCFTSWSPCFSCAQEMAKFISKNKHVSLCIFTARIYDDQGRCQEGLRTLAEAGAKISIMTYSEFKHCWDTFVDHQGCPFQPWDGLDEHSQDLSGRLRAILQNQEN
Chain of Peroxisome proliferator-activated receptor delta (Homo sapiens) (Q03181 whole entry, looked up): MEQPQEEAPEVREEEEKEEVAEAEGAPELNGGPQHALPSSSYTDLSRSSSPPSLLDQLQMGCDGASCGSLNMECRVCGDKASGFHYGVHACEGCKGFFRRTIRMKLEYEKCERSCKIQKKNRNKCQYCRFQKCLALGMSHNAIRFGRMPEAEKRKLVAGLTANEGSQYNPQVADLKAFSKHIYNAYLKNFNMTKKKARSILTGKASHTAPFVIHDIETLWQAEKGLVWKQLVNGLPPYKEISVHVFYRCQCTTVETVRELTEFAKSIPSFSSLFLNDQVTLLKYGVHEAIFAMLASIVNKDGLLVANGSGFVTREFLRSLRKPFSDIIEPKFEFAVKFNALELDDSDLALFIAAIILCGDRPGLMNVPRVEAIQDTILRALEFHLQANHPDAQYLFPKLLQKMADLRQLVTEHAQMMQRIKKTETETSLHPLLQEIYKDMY
Chain of Androgen receptor (Homo sapiens) (P10275 whole entry, looked up): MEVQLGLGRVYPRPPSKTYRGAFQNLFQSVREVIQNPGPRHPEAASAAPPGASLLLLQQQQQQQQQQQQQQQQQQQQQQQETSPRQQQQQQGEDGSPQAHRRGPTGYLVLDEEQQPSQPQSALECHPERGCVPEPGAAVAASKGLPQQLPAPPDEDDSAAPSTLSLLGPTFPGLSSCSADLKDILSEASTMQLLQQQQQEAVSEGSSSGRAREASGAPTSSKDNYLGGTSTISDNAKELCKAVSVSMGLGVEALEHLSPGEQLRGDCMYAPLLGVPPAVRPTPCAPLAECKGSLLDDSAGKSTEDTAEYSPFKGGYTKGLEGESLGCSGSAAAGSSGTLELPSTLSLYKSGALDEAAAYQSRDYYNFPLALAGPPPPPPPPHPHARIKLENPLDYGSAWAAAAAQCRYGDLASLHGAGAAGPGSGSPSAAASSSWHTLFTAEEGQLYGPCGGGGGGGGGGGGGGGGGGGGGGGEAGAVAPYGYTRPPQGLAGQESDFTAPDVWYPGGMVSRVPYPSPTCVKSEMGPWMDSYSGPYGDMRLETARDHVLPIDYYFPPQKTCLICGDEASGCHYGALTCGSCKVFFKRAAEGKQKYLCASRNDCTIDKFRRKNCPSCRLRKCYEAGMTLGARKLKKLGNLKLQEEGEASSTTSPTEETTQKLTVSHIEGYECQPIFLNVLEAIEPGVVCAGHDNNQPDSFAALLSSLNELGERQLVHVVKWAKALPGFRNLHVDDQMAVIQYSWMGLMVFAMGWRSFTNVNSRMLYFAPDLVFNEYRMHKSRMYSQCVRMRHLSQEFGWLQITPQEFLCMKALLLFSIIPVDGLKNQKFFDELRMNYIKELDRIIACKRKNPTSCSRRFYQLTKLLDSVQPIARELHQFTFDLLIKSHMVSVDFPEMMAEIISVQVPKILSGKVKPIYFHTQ
Chain of Glucocorticoid receptor (Homo sapiens) (P04150 whole entry, looked up): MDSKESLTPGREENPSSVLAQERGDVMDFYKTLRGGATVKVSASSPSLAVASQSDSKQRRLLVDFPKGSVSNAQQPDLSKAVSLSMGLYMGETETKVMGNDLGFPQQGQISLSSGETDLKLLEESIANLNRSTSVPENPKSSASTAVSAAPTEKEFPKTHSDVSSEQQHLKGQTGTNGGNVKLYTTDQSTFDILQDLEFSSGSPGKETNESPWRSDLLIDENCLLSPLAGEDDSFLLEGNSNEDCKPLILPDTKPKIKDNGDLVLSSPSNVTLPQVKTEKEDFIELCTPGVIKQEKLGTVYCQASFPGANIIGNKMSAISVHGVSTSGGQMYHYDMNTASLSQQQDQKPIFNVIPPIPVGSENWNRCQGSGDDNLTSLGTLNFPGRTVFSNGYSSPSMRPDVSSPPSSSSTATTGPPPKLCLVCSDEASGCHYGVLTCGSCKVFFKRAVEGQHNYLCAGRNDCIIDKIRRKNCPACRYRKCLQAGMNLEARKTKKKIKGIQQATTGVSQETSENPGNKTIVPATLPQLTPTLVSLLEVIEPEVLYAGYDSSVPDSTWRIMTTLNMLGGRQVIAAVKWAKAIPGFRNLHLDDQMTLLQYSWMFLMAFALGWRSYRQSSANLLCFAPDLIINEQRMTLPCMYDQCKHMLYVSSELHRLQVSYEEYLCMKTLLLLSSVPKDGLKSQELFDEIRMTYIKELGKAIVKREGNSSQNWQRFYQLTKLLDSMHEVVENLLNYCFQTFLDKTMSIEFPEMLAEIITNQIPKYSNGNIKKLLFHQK
Chain of Retinoic acid receptor RXR-alpha (Homo sapiens) (P19793 whole entry, looked up): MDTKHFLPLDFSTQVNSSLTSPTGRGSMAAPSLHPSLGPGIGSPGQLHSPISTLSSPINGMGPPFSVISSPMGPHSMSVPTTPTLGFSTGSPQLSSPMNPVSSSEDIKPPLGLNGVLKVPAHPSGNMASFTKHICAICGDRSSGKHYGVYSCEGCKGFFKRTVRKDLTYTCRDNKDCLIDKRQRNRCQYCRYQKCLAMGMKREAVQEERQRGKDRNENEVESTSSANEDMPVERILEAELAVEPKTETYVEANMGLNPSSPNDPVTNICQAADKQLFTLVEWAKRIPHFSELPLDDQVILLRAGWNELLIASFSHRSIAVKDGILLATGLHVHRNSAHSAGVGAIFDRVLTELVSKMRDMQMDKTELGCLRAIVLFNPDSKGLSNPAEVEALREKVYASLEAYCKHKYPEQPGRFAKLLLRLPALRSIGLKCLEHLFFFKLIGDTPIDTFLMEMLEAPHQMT
Chain of Ubiquitin carboxyl-terminal hydrolase 1 (Homo sapiens) (O94782 whole entry, looked up): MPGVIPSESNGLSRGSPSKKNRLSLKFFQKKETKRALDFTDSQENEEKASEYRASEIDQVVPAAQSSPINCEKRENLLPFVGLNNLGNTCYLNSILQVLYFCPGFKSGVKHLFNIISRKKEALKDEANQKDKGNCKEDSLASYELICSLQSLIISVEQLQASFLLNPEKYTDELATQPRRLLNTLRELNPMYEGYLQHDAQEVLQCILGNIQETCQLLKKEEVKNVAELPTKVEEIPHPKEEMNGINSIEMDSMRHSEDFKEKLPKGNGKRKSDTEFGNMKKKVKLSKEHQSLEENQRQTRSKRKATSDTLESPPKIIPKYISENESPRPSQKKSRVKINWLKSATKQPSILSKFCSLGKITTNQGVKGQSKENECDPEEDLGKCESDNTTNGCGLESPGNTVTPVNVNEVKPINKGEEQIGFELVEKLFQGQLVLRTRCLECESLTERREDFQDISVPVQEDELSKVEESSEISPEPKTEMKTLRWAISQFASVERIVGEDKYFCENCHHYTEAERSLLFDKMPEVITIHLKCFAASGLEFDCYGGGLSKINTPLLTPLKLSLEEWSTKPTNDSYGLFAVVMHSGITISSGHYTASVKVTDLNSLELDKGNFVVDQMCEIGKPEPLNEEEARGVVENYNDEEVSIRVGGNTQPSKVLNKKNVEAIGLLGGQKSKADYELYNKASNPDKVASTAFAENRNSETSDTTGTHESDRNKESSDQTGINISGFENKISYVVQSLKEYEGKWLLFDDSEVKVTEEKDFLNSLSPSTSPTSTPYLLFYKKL
Chain of Vitamin D3 receptor (Homo sapiens) (P11473 whole entry, looked up): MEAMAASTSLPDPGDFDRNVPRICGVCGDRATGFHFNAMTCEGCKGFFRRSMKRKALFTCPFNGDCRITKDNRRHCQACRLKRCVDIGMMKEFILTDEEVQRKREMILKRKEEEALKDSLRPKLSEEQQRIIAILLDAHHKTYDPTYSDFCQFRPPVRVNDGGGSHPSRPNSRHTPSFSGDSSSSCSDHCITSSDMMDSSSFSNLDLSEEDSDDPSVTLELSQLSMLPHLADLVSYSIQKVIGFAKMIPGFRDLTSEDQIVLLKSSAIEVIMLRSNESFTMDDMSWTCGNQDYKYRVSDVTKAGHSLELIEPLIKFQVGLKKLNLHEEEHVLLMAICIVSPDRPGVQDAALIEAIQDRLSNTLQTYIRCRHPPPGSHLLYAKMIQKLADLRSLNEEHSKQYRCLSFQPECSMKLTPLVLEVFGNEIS
Chain of Bile acid receptor (Homo sapiens) (Q96RI1 whole entry, looked up): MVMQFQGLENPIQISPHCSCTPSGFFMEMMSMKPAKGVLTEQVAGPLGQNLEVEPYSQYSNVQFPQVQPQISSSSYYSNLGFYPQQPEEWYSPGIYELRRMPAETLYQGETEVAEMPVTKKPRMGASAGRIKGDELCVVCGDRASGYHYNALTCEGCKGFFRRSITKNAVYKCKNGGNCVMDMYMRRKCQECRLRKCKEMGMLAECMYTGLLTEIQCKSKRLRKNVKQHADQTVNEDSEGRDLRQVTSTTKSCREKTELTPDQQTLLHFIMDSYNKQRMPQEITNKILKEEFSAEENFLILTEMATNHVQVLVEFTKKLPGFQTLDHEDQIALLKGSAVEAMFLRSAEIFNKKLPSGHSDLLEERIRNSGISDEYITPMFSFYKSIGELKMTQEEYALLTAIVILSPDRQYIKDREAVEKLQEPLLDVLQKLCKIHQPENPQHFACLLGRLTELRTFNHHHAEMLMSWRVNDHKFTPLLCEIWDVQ

## O=C(O)c1ccc(S(=O)(=O)N(Cl)Cl)cc1
[1]
  Potency: inactive
[2]
  Potency: inactive
[3]
  Potency: inactive
[4]
  outcome: inactive
[5]
  outcome: inactive
[6]
  Potency: inactive
[7]
  outcome: inactive
[8]
  max response: -8.23%
[9]
  outcome: inactive
[10]
  outcome: inactive

## CCCCCCCCCCCCCCCCO
[2]
  Potency: inactive
[3]
  Potency: inactive
[11]
  activation: -8.72% (inactive)
[5]
  outcome: inactive
[12]
  max response: -7.5%
[13]
  outcome: inactive
[6]
  Potency: inactive
[14]
  Potency: inactive
[7]
  outcome: inactive
[8]
  max response: 2.95%
[9]
  outcome: inactive
[10]
  outcome: inactive

## COc1cc([C@H]2Oc3cc([C@H]4Oc5cc(O)cc(O)c5C(=O)[C@@H]4O)ccc3O[C@@H]2CO)ccc1O
[1]
  Potency: inactive
[2]
  Potency: inactive
[4]
  outcome: inactive
[11]
  activation: -3.21% (inactive)
[14]
  Potency: inactive
[7]
  outcome: inactive

## CC1(COc2ccc(CC3SC(=O)NC3=O)cc2)CCCCC1 (stereo not drawn)
[1]
  Potency: 20 µM (active)
[10]
  outcome: inactive

## CN1CCC[C@@H]1CCO[C@](C)(c1ccccc1)c1ccc(Cl)cc1
[1]
  Potency: inactive
[15]
  outcome: inactive

## CCOc1ccc(NC(C)=O)cc1
[1]
  Potency: inactive
[2]
  Potency: inactive
[3]
  Potency: inactive
[16]
  activation: 13.2% (inactive) and 14.9% (inactive)
[17]
  Potency: inactive
[4]
  outcome: inactive
[11]
  activation: 0.725% (inactive)
[5]
  outcome: inactive
[6]
  Potency: inactive
[14]
  Potency: inactive
[7]
  outcome: inactive
[8]
  max response: 2.99% and -14.4%
[9]
  outcome: inactive
[10]
  outcome: inactive

## CCCCC(CC)COC(=O)c1ccc(N(C)C)cc1 (stereo not drawn)
[2]
  Potency: inactive
[3]
  Potency: inactive
[4]
  outcome: inactive
[11]
  activation: -4.68% (inactive)
[5]
  outcome: inactive
[12]
  max response: 0.453% and -4.75%
[13]
  outcome: inactive
[6]
  Potency: inactive
[14]
  Potency: inactive
[7]
  outcome: inactive
[8]
  max response: -13.5%
[9]
  outcome: inactive
[10]
  outcome: inactive

## CCCCCCCC/C=C\CCCCCCCCN
[1]
  Potency: inactive
[2]
  Potency: inactive
[3]
  Potency: inactive
[12]
  max response: -29.2%
[13]
  outcome: inactive
[14]
  Potency: inactive
[7]
  outcome: inactive
[8]
  max response: -3%
[9]
  outcome: inactive
[10]
  outcome: inactive

## CN1CCc2cccc3c2[C@H]1Cc1ccc(O)c(O)c1-3
[1]
  Potency: inactive
[15]
  outcome: inactive

## Cl/C(=C\n1cncn1)c1ccc(Cl)cc1Cl
[1]
  Potency: inactive
[15]
  outcome: inactive

Source: PubChem BioAssay (NCATS)
